The results in this text go back to PubChem BioAssay AID1347426 (Functional Genomics Laboratory (NCATS/FGL), 2020).

Out of some 31,000 sequences screened, about 1,400 (4.5%) were called active. This is one part of a sample in which actives are shown more often than they occur. Values without a mark were called inactive.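 How the source made its calls: active means median seed-adjusted z-score above 1 or below -1; inactive means the rest.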

A short description of the test: Novel Modifiers of Survival Motor Neuron (SMN) Protein: Gene Identification via Genome-wide siRNA Screen.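 Further: luminescence tracks full-length SMN protein made from the SMN2 reporter.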 Conditions: HEK293T SMN2-luciferase reporter, siRNA knockdown, 72 h; actives lie on both sides. The essentials:
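Luciferase signal, proportional to full-length SMN made from an SMN2 cDNA reporter in stable HEK293T cells, was read 72 h after siRNA reverse transfection. Values were expressed as MAD scores after non-targeting-control normalization and log10 conversion; seed analysis flagged off-targets.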
(In general: A reporter such as luciferase makes a cellular process visible.)
As for GCCCGUCUAUGACAAGAAATT against RELB, the median seed-adjusted z-score was 1.16 (active). For the sequence GAAUUGGACUGGAUGCUAATT against DGKK, the median seed-adjusted z-score was 0.

As to GAAAGUUCAAGUACAGUGATT against CYP2E1, the median seed-adjusted z-score is 0.81.

In the case of CUAGUUUAAUAAAGAUUCATT against APOE, the median seed-adjusted z-score is 0.0321. CAAUAUCUGCUGUUAGCAATT against SCARB2: the median seed-adjusted z-score was -0.244. For GACCGUUCACUGUACAACATT against FUT9, the median seed-adjusted z-score is 0.0444.

GCUUAUGGUUGAUCAGUUATT against RNF7: the median seed-adjusted z-score was -1.18 (active). To GCAACACCGACGUAAAGAATT against ALOX5 belongs -0.201; to GGGACUCAGUACUUCCAUATT against SLC39A8, 0.265; to GGGAUCUAGUGAAUAAACUTT against EIF2B4, 0. Next, GGCUUAGGAUGGAGACCUATT against TGDS: -0.196; CUCCAUUCCUGGUAUAGAATT against XRCC5: -1.11 (active). For the sequence AUAUCGCUGUGAUGCAAAATT against PLA2G12B, the median seed-adjusted z-score was -0.162.

For GAGGCAAUAUGAAACGAGUTT against CKMT2, the median seed-adjusted z-score is -0.862. Turning to CCAUCUUAAACUCGCUCUATT against GPR114, the median seed-adjusted z-score is 0.805. Next, ACCAUAGCCUCUCACCCUATT against RASA4: -1.11 (active); UGUUCAGUCUGGAAUUUCATT against MAP2K1: 0.942.

Take GGUGCUGGAGUUAAUCUUATT against TP53I3: the median seed-adjusted z-score is 0.244.

For the sequence GACCCGCGAUUAAACCUCATT against CHST1, the median seed-adjusted z-score was 0.181. To GCAGGUACAUGUCUUGUCUTT against SPRY2 belongs 0.148; to CUCAGAGAAUAAUCACAAATT against PER2, -0.113; to CUAUGAUUAUAGCCGGGUATT against PTPN22, -0.0843. To GGACCGAAGUCAAUGGUUUTT against SMC2 belongs -0.052. To AGAUGAAACUUCUACUGAATT against POLR2H belongs -2.74 (active).

Regarding CAACAUCUAUGAUUGGAAUTT against RFXANK, the median seed-adjusted z-score was -0.0665. Next, CCAUAACCUUAUUGACGCATT against LRFN4: -0.076; GCAGCUGUAUAAGUUACUATT against NFKB1: 0.31; GGAUACAUUAAGCUAAUAATT against PRMT3: 0.00875. Next, GGACUAAACUACCUCCAAATT against KCNE3: -1.33 (active); GAACUGUCGUAAACGCAAATT against NFE2L3: 0.118. Next, GGCUCAACAUACAUCAGAATT against ZNF350: 0.133. Consider GAUCCAAAGUAACUAAACATT against HMGN3, for which the median seed-adjusted z-score is -0.182. To GCAGUAGAAGUAUCCGGGATT against THSD4 belongs 0.0657; to CCAUUACAGAGGGAGUUCATT against NRBP1, -1.13 (active); to CCUCGUUUGACAUCCACUATT against CTSD, -0.282. Next, CAACGACAGCAGUCCCAUUTT against EGR1: 0.0836; AGGUAGAAUGGACAAGUGATT against PPP1R11: -0.498; GGUUGGAACUCGUUCCUCATT against NLGN4X: -0.1. GGACCACGUCAAGACUUGUTT against TRAF2: the median seed-adjusted z-score was -0.00463. To GCAGCUGAGUUCUACAAGATT against RAG1 belongs -1.35 (active); to CAGUUAAAGGUCAAGAUAATT against PI3, 0.493. In the case of CCUCCGGAACAAGAACUAATT against ZNF397, the median seed-adjusted z-score is -0.107. For GAAUUAACUUCAUGGUGAATT against PPM1K, the median seed-adjusted z-score was 0.154. To GAAUUCAGCAUGACCGAUATT against GABPA belongs 1.43 (active); to CUAAGGAAGUAGUUGAUUATT against HADHB, -0.188. Next, CUACUUCCUUUAUCCCGAUTT against BDH1: -0.0253. To CAAGCCUGAUUUCCACCUATT against DTD1 belongs -1.58 (active); to CAGGUAUUGUGGAAAGUAUTT against ADH4, -0.0991. As to CGGUGACUCUUUAUGCACATT against PMPCB, the median seed-adjusted z-score was 0.507. Take GCAACAGUAUUUCGGUAUATT against CHEK1: the median seed-adjusted z-score is -5.1 (active). Next, GUCUCAAUCUAAUAAGGAATT against TTLL1: 0.322. Next, GUCUUCAUGUAUGUCUUUUTT against GJB1: 0.152; GGACUUGGAUUCGAGGAUATT against COL15A1: 0.161.

In the case of GCACGUCACUGUGGUUGUATT against THNSL2, the median seed-adjusted z-score is 0.

As for GAAUGAUAUUGUCCAUCGATT against CDKL5, the median seed-adjusted z-score is -0.256. To CGGUGAAGGUGCUAAAGGATT against RAD23A belongs -1.13 (active); to GAAUGGAGAGAGAAUUGAATT against B2M, -0.367; to GGAAGGCAUUACUCACUUATT against SIRT3, -0.341. To GCACGAUUACUACUACCGATT against PNPLA1 belongs 0.00692; to CAAGACUGCUGAUGAGUUUTT against HSD17B3, 0.734. Next, GGAUAAACCUAUGCAUACATT against CCNF: -0.435; GGUGGAUGCUCAAUCCAGATT against FOXO1: 0.0591; CAUCUUCAGUCUGUACAAATT against KIR2DL5B: 1.72 (active). In the case of GCCUUUCAGCAUGCGGUUATT against GDPD1, the median seed-adjusted z-score was 0.527. To GGAUAAUGGAGAACUCAGATT against NSFL1C belongs -0.0899; to GACUAAUGAACUACUAAAATT against HMMR, 0.389. To GCAGAAUUGGAGACGGAAATT against DNALI1 belongs 0.699; to GGAGAGAGCAGUUUCAACATT against HSPB8, 0.207; to GGAUUACGUAUCAGACAUATT against CNGA1, -1.08 (active). To GCAUCAGCAUAAGUCCAUUTT against SIAH1 belongs 1.5 (active); to GAAUGCAAGAUUUUCGAUUTT against USH2A, 0.0673; to CCAUUGAAGCUUGAGAGAATT against ZNF286A, 0.0368. GCAGAGAUCAGCAACGUGATT against KRT77: the median seed-adjusted z-score is -0.0863.

On to CGACAAGUCUUCGACCUGATT against DGKZ, for which the median seed-adjusted z-score was 0. Take GACCUGUCACAGAACCAGATT against VASN: the median seed-adjusted z-score is 0.213. To GGAGCUCAUUUGACAUGUATT against KIR2DL5B belongs 1.72 (active); to GAGAUUCAUCGGUUCAAUATT against WRNIP1, 0.00972; to GAUAUGACCGCGAAACCAATT against RPA4, 0.132. Next, GCAUCACCAUCCUUCCGCATT against BACE1: -0.537; CAUACGAGGUAUUAUCAAATT against DNAJB7: 0.684. Next, GGUGUUAUCCUAUGAGGUATT against MPP4: 0.13. For the sequence UCUCCUUCUUCGGAACGAATT against SCAMP5, the median seed-adjusted z-score was -0.303. As to GCCGUUACCAUGGAACUUUTT against GSPT2, the median seed-adjusted z-score was 0.846. With CCUCGAGACUAUACGGUUATT against MED26, the median seed-adjusted z-score was -1.86 (active). Consider GUUGCAAACUUAUCGAGGATT against CCT2, for which the median seed-adjusted z-score was -0.0508. For CGUCUUCCUUGUGCGCCUATT against COL20A1, the median seed-adjusted z-score was -0.0033. Next, GUAUAAUCCUCAGAGCAAATT against CXXC1: -0.841; GGAUCAAUACUCCAACAAATT against ZNF281: 1.19 (active).

For the sequence GCUCCACACUGAUGAAUCATT against ZNF250, the median seed-adjusted z-score is -0.00985.

As for GAAUCCUCCCAAUUGAUCATT against LSG1, the median seed-adjusted z-score was 1.31 (active). To CGCUAUCCCAAUCGCUUUATT against CYB5R1 belongs 0; to GCGAUUGCUUUGAUGGGUATT against LTBP1, 0.143. CGUGCACAGAUAUUACGCATT against FIGNL1: the median seed-adjusted z-score is -0.408. Next, GGAGUUACUCCAUUAACUATT against JARID1C: 0.372; GAAAGAUGCAAAAGACAAATT against SFPQ: -1.15 (active). Next, GCAGCUGCCGGAAAUGUUATT against KRT81: -0.0955; CCACAUCAACAGUGCCUUUTT against ACOT11: 0.636; AGAUGAGGAGUGUCGUCAATT against KLK13: 0.452. To GGAAAGUUUUUAAGGCGAATT against UHRF2 belongs -0.0941. With ACCUGAUGGUGGGCGCAAATT against MYBPC3, the median seed-adjusted z-score is 0.304.

As for CGACGGCACCUGCAAUUUUTT against IMPA2, the median seed-adjusted z-score was 0.0513. To CUCCUGCCUUGAGCCCUUATT against GFRA4 belongs -1.59 (active); to GCCUAUAGGAUUGAACCAATT against DDHD2, 0.447. On to AGAUAGUUCUGGAACUGGATT against HES2, for which the median seed-adjusted z-score was -0.186. To GGAUCGUAGUGAAACCGAUTT against DDX17 belongs 0.231. Next, AGGGAGGUGUUUAACGGCATT against HMOX1: 0.45; CCAUGCUCGUGGUGCACAATT against B3GNT7: -1.05 (active); CCAUCAAAAUCGCAGACUUTT against DDR1: -0.166.
